# Data published in PubChem BioAssay AID489012 (National Center for Advancing Translational Sciences (NCATS), 2010).
# Records with an inconclusive call do not appear. Entries that show only a call come without a potency. The source made the active and inactive calls. The call rests on the fitted dose curve; in most records, active means well fitted activation curve with a large enough effect; inconclusive means small, poorly fitted or top-dose-only effect; inactive means no such curve, though single readings can be large or run the other way.
# Target: Relaxin receptor 1 (Homo sapiens) (UniProt Q9HBX9)
# Experiment: qHTS Assay for Agonists of the Relaxin Receptor RXFP1: RXFP1 Hit Validation; further: nearly all actives have a fitted effect of over 65% in size;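 on activation: cAMP rise lowers the TR-FRET signal in lysed cells with PDE4 inhibitor present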
# Details: HEK293T-RXFP1 cAMP TR-FRET, 30 min; series mostly up to 115 µM
# Potency means the concentration at half of the fitted maximal effect.
# Relaxin receptor 1 (Homo sapiens), sequence (Q9HBX9 whole entry, looked up): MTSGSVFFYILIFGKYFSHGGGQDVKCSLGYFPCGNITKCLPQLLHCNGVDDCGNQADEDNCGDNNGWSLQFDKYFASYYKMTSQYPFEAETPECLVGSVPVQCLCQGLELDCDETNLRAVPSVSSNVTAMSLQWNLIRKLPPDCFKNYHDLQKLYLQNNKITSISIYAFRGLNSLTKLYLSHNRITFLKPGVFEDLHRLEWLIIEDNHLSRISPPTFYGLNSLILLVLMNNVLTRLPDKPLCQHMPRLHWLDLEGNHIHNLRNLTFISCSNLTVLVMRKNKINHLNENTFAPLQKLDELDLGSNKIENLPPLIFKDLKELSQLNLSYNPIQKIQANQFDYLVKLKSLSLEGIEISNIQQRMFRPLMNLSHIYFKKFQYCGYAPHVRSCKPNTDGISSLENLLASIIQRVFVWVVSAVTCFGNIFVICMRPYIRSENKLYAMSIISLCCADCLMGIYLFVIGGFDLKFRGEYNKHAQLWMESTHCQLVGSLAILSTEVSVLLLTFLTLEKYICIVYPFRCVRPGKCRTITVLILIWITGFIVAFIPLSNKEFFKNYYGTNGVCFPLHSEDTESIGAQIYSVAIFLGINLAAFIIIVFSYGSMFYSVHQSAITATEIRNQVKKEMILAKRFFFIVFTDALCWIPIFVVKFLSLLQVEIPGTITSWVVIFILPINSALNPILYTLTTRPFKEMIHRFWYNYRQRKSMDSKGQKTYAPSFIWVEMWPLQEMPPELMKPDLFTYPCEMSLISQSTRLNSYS
row,SMILES,Potency
1,CC(NC(=O)c1ccccc1NC(=O)c1ccco1)C(=O)O (stereo unspecified),inactive
2,COCCNC(=O)C(OC(=O)c1nsc(Cl)c1Cl)C(C)C (stereo unspecified),inactive
3,N#Cc1c(N)nc(SCC(=O)C23CC4CC(CC(C4)C2)C3)c(C#N)c1-c1ccc(Cl)cc1,9.74 µM (active)
4,O=C(Nc1ccccc1C(=O)Nc1ccccc1)c1ccco1,inactive
5,C=CCNc1ncnc2c1ncn2C1OC(CO)C(O)C1O (stereo unspecified),inactive
6,O=C1CN(c2nc3ccccc3n3cnnc23)CC(=O)N1CCc1ccccc1,inactive
7,COC(=O)Cn1cnc2c(C#N)c3n(c2c1=O)CCCCC3,13.8 µM (active)
8,CN(CC(=O)Nc1ccccc1Cl)C(=O)COC(=O)Cc1c(F)cccc1Cl,inactive
9,NC(=S)c1cc2ccc(O)cc2oc1=O,7.74 µM (active)
10,O=C(Nc1ccccc1C(=O)N1CCNCC1)c1ccco1,inactive
11,CC(C)C(=O)Nc1ccc(Nc2ccccc2)cc1,inactive
12,C=C(C)C(=O)Nc1cccc(C2=NOC3(C2)C[C@@H](C(N)=O)N(C(=O)c2ccc(Cl)cc2)C3)c1 (stereo partly specified),inactive
13,O=C(Nc1ccccc1C(=O)N1CCOCC1)c1ccco1,inactive
14,Cc1cc(C)n(C(=O)CCCn2cc([N+](=O)[O-])cn2)n1,inactive
15,Cc1ccc(C(=O)Nc2ccccc2C(=O)NCc2ccco2)cc1,inactive
16,Nc1cc2ccncc2c2ccccc12,inactive
17,CC(=O)Nc1ccc(NC(=O)CSc2ccc3nnc(-c4ccccn4)n3n2)cc1,inactive
18,CCN(CC)C(=O)c1cc(Cl)ccc1NC(=O)c1ccco1,inactive

row,SMILES,Potency
1,Cc1noc(NS(=O)(=O)c2ccc(N3Cc4ccccc4C3=O)cc2)c1C,11.9 µM (active)
2,CCOC(=O)/C(C#N)=C/c1c(N2CCN(CC)CC2)nc2c(C)cccn2c1=O,inactive
3,COc1ccc(CNC(=O)CN2C(=O)NC(C)(c3cccc(Br)c3)C2=O)cc1 (stereo unspecified),inactive
4,O=S(=O)(c1cccc(-c2cn3cccnc3n2)c1)N1CCOCC1,27.5 µM (active)
5,c1ccc(-c2nnc(-c3ccccn3)c(-c3ccccn3)n2)nc1,inactive
6,CCc1ccc2n(-c3ccc(OC)cc3)c([S-])c(C(=O)Nc3cc(C)cc(C)c3)[n+]2c1,24.5 µM (active)
7,CN1CCN(C(=O)CCc2nnc3ccc(N4CCC5(CC4)OCCO5)nn23)CC1,inactive
8,CCC1(C)Cc2c(sc3c2c2ncnn2c2nnc(SCC(=O)NCc4ccco4)n32)CO1 (stereo unspecified),12.3 µM (active)
9,Cn1c2c(c(=O)n3ncnc13)CCCC2,inactive
10,Cc1cc2nc3ccc(=[N+](C)C)cc-3sc2cc1N,inactive
11,N#C/C(=C\c1c(N2CCC(C(N)=O)CC2)nc2ccccn2c1=O)C(=O)NC1CCCCC1,inactive
12,COC(=O)c1c(N2C(=O)CC(Sc3ncccc3C(=O)O)C2=O)sc(C)c1C (stereo unspecified),inactive
13,CCCC(=O)Nc1ncnc2c1ncn2[C@@H]1O[C@@H]2OP(=O)(O)OC[C@H]2[C@H]1OC(=O)CCC,0.346 µM (active)
14,Nc1c(S(=O)(=O)O)cc(NC(=O)c2ccccc2)c2c1C(=O)c1ccccc1C2=O,inactive
15,COc1ccc(C(=O)Nc2ccc(S(=O)(=O)Nc3onc(C)c3C)cc2)c(OC)c1,5.95 µM (active)
16,Cn1c(N)c(C(=O)CSc2nnc(NC3CCCCC3)s2)c(=O)n(C)c1=O,inactive
17,Cc1ccc2cc(CN(C(=O)c3cccs3)c3ccccc3)c(=O)[nH]c2c1,inactive
18,CC(=O)CCCCn1c(=O)c2c(ncn2C)n(C)c1=O,inactive
